TGFb inhibitor: inhibitors of TGF-b signaling; HepG2 CAGA-GFP TGF-b/SMAD3 reporter, GFP fluorescence, 18 h; TGF-beta stimulated, 500 pg/mL final; 410,000 tested, 1.2% active; Potency, µM (highest dose often 46.1 µM), inactives show at the top dose activity, negative = inhibition, usual class: inhibitors; AID 588855; also: % is scaled to controls: 0 for no effect and ±100 for the full control effect; nearly all actives have a fitted effect of over 65% in size
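Using HEPG2 CAGA-GFP reporter cells at 1000 cells/well, we pinned test compounds, stimulated with recombinant TGF-beta (500 pg/mL final) and measured total well GFP after 18 h.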
ATXN viability: viability counter-screen for ATXN expression inhibitors; S2 cells (HEK-293 line with an ATXN2-luciferase reporter) viability, CellTiter-Fluor protease fluorescence, 24 h; Potency, µM (top dose mostly 56.7 µM), most hits filed as cytotoxic; 400,000 tested, 0.49% active; also: nearly all actives have a fitted effect of over 40% in size
ATXN2 expr inh: inhibitors of ATXN2 expression. AID 1745845. 360,000 tested, 0.72% active. Potency, µM (series often up to 57 µM), for inactives: at the highest dose activity change, negative = inhibition, usual class: inhibitors. HEK-293 ATXN2-luciferase reporter, luminescence, 24 h; also: % is scaled to controls: 0 for no effect and ±100 for the full control effect; nearly all actives have a fitted effect of over 55% in size
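ATXN2-luciferase reporter cells (luciferase flanked by upstream and downstream ATXN2 gene portions) were treated 24 h at 37 °C with compounds at up to 57 uM. SteadyGlo luminescence gave expression; GF-AFC fluorescence gave viability.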
HepG2 viability: HepG2 cytotoxicity, counter-screen for TGF-b inhibitors | 410,000 tested, 0.76% active | Potency, µM (series often up to 46.1 µM), for the others: top-dose activity change, negative = cytotoxicity, most hits filed as cytotoxic | HepG2 CAGA-GFP viability, ATP luminescence, 18 h
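CellTiter-Glo luminescence gave cytotoxicity after 18 hours at 37 degrees C. The cells were HepG2 CAGA-GFP in 1% FBS DMEM, stimulated with 500 pg/mL TGF-beta after compound addition. %Activity was normalised to no-cell wells (complete cell-killing) and DMSO (no toxicity), and curves were fitted and classified.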
HT1080 IDH1KD tx: toxicity to HT-1080 IDH1 knockdown cells (counter line); HT-1080 IDH1 knockdown viability, ATP luminescence, 48 h; Potency, µM (doses to about 46.1 µM), without a hit: at the top dose activity, negative = toxicity, most hits filed as cytotoxic; 360,000 tested, 2% active; AID 686971;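 also: 0% = DMSO wells and -100% = cell-free medium wells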
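Assay cells: HT-1080 with IDH1 knockdown, 750 per well, RPMI/5% FBS. Exposure: 48 h at 37 °C following 2 h pre-incubation. Read: CellTiter-Glo luminescence; fitted concentration-response, curve class assigned.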
HT1080NT lethal: kills 2HG-producing HT-1080-NT fibrosarcoma cells | HT-1080-NT fibrosarcoma viability, CellTiter-Glo ATP luminescence, 48 h | Potency, µM (series often up to 46.1 µM), without a hit: at the highest dose activity, negative = less viability, usual class: cytotoxic | AID 686970 | 360,000 tested, 1.6% active;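 also: NT is the 2HG producing partner of a matched IDH1 knockdown line; 0% = DMSO-treated cells and -100% = media-only wells without cells; nearly all actives have a fitted effect of over 55% in size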
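Fibrosarcoma NT cells, 750 per well in 5% FBS RPMI, were exposed to compound for 48 hours. Viability: CellTiter-Glo luminescence.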
Starred values were filed as active, the others as inactive; i = inactive; ? = inconclusive; / = not tested or not shown; ! = not active in a repeat; [ ] = remark or other dose. Only some compounds are listed: those with a hit (about 3.8% of all), similar ones and a draw of the others. Calls follow the shape of the dose curve; as a rule, active = well fitted curve in the direction sought with a large enough effect; inconclusive = small, poorly fitted or top-dose-only effect, or another doubt; inactive = no such curve, though single readings can be large; an effect the other way counts as inactive or inconclusive. Potency is read from the fitted curve at half-maximal effect.

SMILES | TGFb inhibitor | ATXN viability | ATXN2 expr inh | HepG2 viability | HT1080 IDH1KD tx | HT1080NT lethal
N#CC(C#N)=C(Nc1ccc(F)cc1)SCc1cccc(Br)c1 | 1.6µM* | ? | ? | -75% | 18µM* | 9.2µM*
CCCC(O)c1nc2ccccc2n1CCCOc1ccc(Cl)cc1 (stereo not drawn) | ? | i | -10% | -41% | / | /
Oc1ccc(N=Cc2ccc(OCc3ccccc3)cc2)cc1 | 11µM* | ? | / | -106% | ? | ?
N#CNC(=Nc1cccc(F)c1)SCc1ccccc1 | -15% | i | / | -49% | -6% | 0%
CCOC(=O)CCCc1ccc(/C(C)=N/NC(N)=S)cc1 | -1% | ? | -23% | -7% | ? | 16µM*
CCOC(=O)c1ccc(NC(=O)C2CCN(C(=O)N3CC(C)Oc4ccc(C)cc43)CC2)cc1 (stereo not drawn) | ? | / | / | -68% | / | /
O=c1[nH]c2ccccc2nc1-c1nnnn1C1CCCC1 | / | i | -24% | / | 8% | -1%
COc1cc(/C=N/NC(=O)c2ccccc2O)ccc1OCC(=O)Nc1ccccc1 | -25% | ? | 11% | -48% | ? | -25%
COc1cc(OC)c(C#N)c(S(=O)(=O)Cc2ccccc2)c1 | -8% | i | -4% | 1% | 8% | 25%
O=C(NNc1ccccc1)C(=O)NNc1ccccc1 | -8% | ? | -24% | -1% | 1.2µM* | -18%
COc1ccc(-n2c(=O)c3c4c(sc3n(Cc3ccc(C)cc3C)c2=O)CCC4)c(OC)c1 | 1% | i | 5% | 5.6µM* | / | /
N#Cc1cc(NC(=O)Nc2nnc(-c3ccncc3)s2)ccc1-c1cn[nH]c1 | / | / | 5% | / | / | /
C1=CN2CC=Cc3cc(/C=C/c4ccnc5ccccc45)cc(c32)C1 | 125% | / | / | -20% | / | /
O=C(NCc1ccncc1)C1Cc2c(-c3ccccc3Oc3ccccc3)ccnc2O1 (stereo not drawn) | 14µM* | ? | 0% | -57% | -3% | ?
Cc1ccccc1C(=O)N/N=C/c1cccc2ccccc12 | 5% | i | 44% | 2% | 0% | 2%
CCc1nc2c(OCC3CCCCC3)cccn2c1N(C)C(=O)c1ccc(C)cc1 | ? | 28µM* | -6% | -41% | ? | ?
O=C(CSc1nc2ccccc2c(=O)n1CCCN1CCOCC1)Nc1ccc(Br)cc1 | -4% | ? | ? | -20% | 13µM* | ?
O=[N+]([O-])c1cc(S(=O)(=O)Nc2ccccc2)ccc1Nc1ccccc1 | ? | i | -11% | 1% | -28% | 7.3µM*
NC(=O)c1cccc(-c2ccnc3c2CC(C(=O)NCCC(F)(F)F)O3)c1 (stereo not drawn) | 5% | i | 7% | -18% | 24% | ?
O=[N+]([O-])c1ccc(-c2cnc(SC(c3ccccc3)c3ccccc3)[nH]2)cc1 | ? | i | -29% | 6% | 21µM* | 23µM*
CC(C)C[C@H](NC(=O)c1nc[nH]c1C(=O)NC(c1ccccc1)c1ccccc1)C(=O)OC(C)(C)C | ? | ? | ? | 0% | 21µM* | 26µM*
CON=C(C(=O)N[C@@H]1C(=O)N2C(C(=O)O)=C(Cn3ccc(=N)n3CCO)CS[C@H]12)c1csc(N)n1 | / | / | 2% | / | / | /
NC1=NC2(CCC(c3ccccc3)CC2)n2c(nc3ccccc32)N1 (stereo not drawn) | ? | i | -1% | -31% | ? | 21µM*
Cc1cc[n+](CC(=O)c2ccc3c(c2)OCCO3)cc1 | 0% | i | -32% | -5% | 11% | -5%
CCCCCCC(O)(c1ccccc1)C(CN1CCOCC1)c1ccccc1 (stereo not drawn) | 16µM* | i | 5% | -57% | 0% | -16%
SMILES | TGFb inhibitor | ATXN viability | ATXN2 expr inh | HepG2 viability | HT1080 IDH1KD tx | HT1080NT lethal
Cc1ccc(CN2C[C@@H](Sc3nc(C)cc(C)n3)C[C@H]2C(=O)N2CCN(c3ccccc3F)CC2)cc1 | / | i | / | / | / | /
C[N+]1(C)CCN(CC(O)(c2ccccc2)C2CCCCC2)CC1 (stereo not drawn) | / | i | / | / | / | /
COC(=O)c1ccccc1-c1ccc(/C=N/Nc2nc(N3CCCC3)nc(N3CCCC3)n2)o1 | 13µM* | ? | ? | -39% | ? | ?
Cc1nc([N+](=O)[O-])c(Br)n1Cc1ccc(Cl)c(Cl)c1 | ? | 20µM* | / | -118% | ? | ?
CN(C)CCCn1c(SCC(=O)Nc2nc(-c3cccc(Br)c3)cs2)nc2ccccc2c1=O | ? | i | -33% | -100% | 16µM* | 21µM*
O=C(NCCC1=CCCCC1)c1ccc(=O)oc1 | 10% | i | -4% | -14% | ? | 11%
N=c1n(CC(=O)c2ccc(Br)cc2)c2ccccc2n1Cc1ccccc1 | 16µM* | / | ? | -99% | -7% | -23%
COc1ccc(-c2sc3ccccc3c2-c2ccc(OCCN(C)C)cc2)cc1 | ? | ? | ? | -97% | ? | 23µM*
CN(CC(=O)O)c1ccc(/C=C/c2ccnc3ccccc23)cc1 | ? | / | / | -49% | / | /
Cc1cccc(C(=O)NCc2nc(-c3cccc(NC(=O)C4CCCN(C)C4)c3)oc2C)n1 (stereo not drawn) | / | i | / | / | / | /
O=C(NCc1ccccn1)c1cnn(-c2nccc(-c3cccs3)n2)c1C1CC1 | / | i | / | / | / | /
CCC1(C2CCN(Cc3c(C)[nH]c4ccccc34)CC2)NC(=O)N(Cc2ccc3c(c2)OCO3)C1=O (stereo not drawn) | / | i | / | / | / | /
O=[N+]([O-])c1ccc(O)c(C=NNc2ccc(S(=O)(=O)O)cc2)c1 | 18% | i | 8% | 18% | -2% | 3%
Cc1cnc(SCCN2CCOCC2)nc1C1CCCN(C(=O)c2cccc3c(C)c(C)[nH]c23)C1 (stereo not drawn) | / | i | / | / | / | /
Cc1cc(C)cc(NS(=O)(=O)c2ccc3[nH]cc(C(=O)N4CCc5ccccc54)c(=O)c3c2)c1 | -13% | i | 2% | 1% | 23µM* | 23µM*
Cc1ccc(-n2[nH]c(C)c(C=Nc3cc(C)ccn3)c2=O)cc1 | -4% | i | -7% | -77% | 23µM* | 10µM*
COc1ccc(/C=N\NC(=O)C2COc3ccccc3O2)cc1O (stereo not drawn) | -14% | i | -2% | -36% | 12µM* | 15µM*
COc1cc(CCC(=O)Nc2ccc(Br)c(C(F)(F)F)c2)cc(OC)c1OC | 16µM* | i | -16% | -47% | ? | -8%
CCCN(CCC)C(=O)CSc1nc2n[nH]c(C)c2c(=N)n1-c1ccc(OC)cc1 | -9% | i | -11% | -3% | -23% | -18%

Source: PubChem (National Center for Advancing Translational Sciences (NCATS))
